# Screening data as filed in PubChem BioAssay.
# In the library only some 3.2% were active in any assay of this set; here they are far more common.
# MsrA inhibitor = bovine MsrA inhibition; purified bovine MsrA, absorbance read-out; inhibition, % at 15.5 µM; actives 0.75% (n = 360,000); AID 651718;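 note: 0% = vehicle wells with enzyme and 100% = reference inhibitor wells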
# HGIII-sPLA2 inh = Inhibits HGIII-sPLA2 liposome hydrolysis, primary screen; inhibition, % at 12.2 µM; actives 0.56% (n = 370,000); AID 743126; QFRET BODIPY PC-A2 liposome hydrolysis, fluorescence;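 active = inhibition above mean plus 3 SD of compounds lying within the high and low control bounds, cut at about 19% in these data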;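 note: 0% = median of test compound wells and 100% = no enzyme DMSO wells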
# Target sequence (Q9NZ20 whole entry, looked up): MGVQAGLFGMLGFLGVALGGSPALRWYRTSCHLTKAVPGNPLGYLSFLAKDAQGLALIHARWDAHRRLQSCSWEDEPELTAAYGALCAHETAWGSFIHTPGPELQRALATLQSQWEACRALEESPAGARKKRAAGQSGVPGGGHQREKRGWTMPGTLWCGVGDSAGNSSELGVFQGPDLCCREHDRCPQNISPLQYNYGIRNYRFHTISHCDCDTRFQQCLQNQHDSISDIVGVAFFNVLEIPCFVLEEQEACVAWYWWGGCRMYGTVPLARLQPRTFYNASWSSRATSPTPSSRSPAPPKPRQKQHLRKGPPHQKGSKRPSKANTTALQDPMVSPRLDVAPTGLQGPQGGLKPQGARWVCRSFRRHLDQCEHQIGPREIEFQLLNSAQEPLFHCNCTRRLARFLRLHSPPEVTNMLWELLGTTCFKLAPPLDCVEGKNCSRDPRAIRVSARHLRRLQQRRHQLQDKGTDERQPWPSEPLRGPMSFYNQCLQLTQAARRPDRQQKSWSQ
# PG9 Ab binder = small molecules binding HIV-1 gp120 antibody PG9; TR-FRET gp120-PG9 antibody binding; inhibition, % at 6.7 µM; actives 0.43% (n = 360,000); AID 624416; in the data active = inhibition above about 8.5%
# rCAG RNA binder = r(CAG) repeat RNA binding; TO-PRO-1 dye displacement fluorescence; inhibition, % at 3 µM; actives 1.3% (n = 370,000);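 active = inhibition above the plate cutoff, the mean of all test compounds on that plate plus 3 SD, cut at about 35% in these data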;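 note: 0% = DMSO alone and 100% = 100 µM mitoxantrone as full dye displacement; higher means more dye released from RNA so lower well fluorescence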
# bovine MsrA act = bovine methionine sulfoxide reductase A activation | activation, % at 10.6 µM | actives 0.3% (n = 360,000) | purified bovine MsrA, absorbance read-out; in the data active = activation above about 7.5%;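 note: 0% = vehicle and 100% = reference activator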
# MsrA inh confirm = bovine MsrA inhibition, confirmed; shares compounds with MsrA inhibitor; purified bovine MsrA, absorbance read-out; inhibition, % at 15.5 µM; actives 41% (n = 2,300); AID 651822;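 note: coupled to thioredoxin reductase with NADPH and selenocystamine and DMSO as substrate; 0% = vehicle only and 100% = full effect of reference inhibitor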
# The depositor's hits bear a star; . = no result given. Cut-off read from the data, not from the text of the source, unless noted: active = inhibition above about 4.5%; inactive = the rest.
SMILES,MsrA inhibitor,HGIII-sPLA2 inh,PG9 Ab binder,rCAG RNA binder,bovine MsrA act,MsrA inh confirm
O=c1cc(-c2ccc(O)c(O)c2)oc2c(C3O[C@H](CO)[C@@H](O)[C@H](O)[C@H]3O)c(O)cc(O)c12 (some centres undefined),5.6*,5,-8,4,-4,4
C=CCOc1c(Br)cc(/C=C2/NC(=S)N(C(C)=O)C2=O)cc1OC,-1,-5,-1,20,-10,.
O=c1c2cc(F)ccc2sn1-c1ccccc1Cl,-1,9,1,1,0,.
COc1ccc(/C=C/C(=O)Nc2ccc(-n3nncc3-c3ccc(OC)c(OC)c3)cc2)cc1OC,5.1*,2,-1,27,-2,4
CC(Sc1ncc(C(F)(F)F)cc1Cl)C(=O)NC(N)=O (centres undefined),19*,-2,-2,-2,-4,15*
CCC(=O)/C=C1/Sc2ccccc2N1CC,8.2*,-6,-1,7,-9,4
CCOc1cc(/C=C2/C(=O)ON=C2C)cc(Br)c1O,5.0*,4,-2,1,-11,3
Nc1nc2c(nnn2C2CC(O)C(CO)O2)c(=O)[nH]1 (centres undefined),-2,8,0,2,0,.
Cc1ccc(N(C)S(=O)(=O)c2cccc(C(=O)Oc3ccc4c(C)cc(=O)oc4c3)c2)cc1,4.8*,3,-1,6,-2,2
CCCCc1nc(SCC(=O)N2CCCC2)c2c(=O)n(C)c(=O)n(C)c2n1,7.5*,2,-4,-12,-9,6.9*
CCOCCCNC(=O)/C(C#N)=C/c1ccc(C)o1,7.0*,0,1,-1,-4,4
CCC(C(=O)OC)n1cnc2scc(-c3ccc(C)c(C)c3)c2c1=O (centres undefined),7.5*,-5,-1,0,-2,5.3*
O=C(c1ccccc1)c1ccc(O)cc1O,5.6*,-166,-1,-196,-6,3
Cc1ccc(/C=N/NC(=O)c2nnn(-c3nonc3N)c2-c2ccc3c(c2)OCO3)s1,5.0*,-24,0,9,-5,4.6*
O=C(CSC(=S)N1CCCC1)N/N=C/c1c(O)[nH]c(=S)[nH]c1=O,5.2*,0,-1,3,-1,5.2*
CCCn1cnc2scc(-c3ccc(C)c(C)c3)c2c1=O,8.6*,-1,0,-6,-4,6.5*
COc1cc(/C=N/NC(=O)c2cc[n+]([O-])cc2)ccc1O,7.5*,14,-5,-1,-1,5.2*
COc1ccc(/C=N/NC(=O)c2cnccn2)cc1O,4.8*,-4,-1,2,-6,4.8*
Cc1cccc(OCC(C)CN2CCC(C(O)(c3ccccc3)c3ccccc3)CC2)c1 (centres undefined),.,-15,.,1,.,.
Cc1ccc(NC(=O)C2CC3CCC2C3)cc1 (centres undefined),.,13,.,.,.,.
CCOC(=O)c1c(NC(=O)C(=O)N/N=C/c2ccc(O)c(OC)c2)sc2c1CCCCC2,5.0*,3,1,19,-1,3
COc1cc(/C=N/NC(=O)c2cccc(C(=O)N/N=C/c3ccc(O)c(OC)c3)n2)ccc1O,6.6*,-11,-5,7,-3,3
Cc1ccnc(N=Cc2nc(-c3ccccc3Br)oc2O)c1,6.5*,1,0,1,-5,1
O=C(CSc1nnc(-c2cccnc2)n1-c1ccc(Cl)cc1)c1ccc(F)cc1,.,-36,.,1,.,.
CCOC(=O)NC[C@@]1(C(=O)OC)CC(=O)N(C)[C@@H]1c1ccccc1,.,4,.,-2,.,.
SMILES,MsrA inhibitor,HGIII-sPLA2 inh,PG9 Ab binder,rCAG RNA binder,bovine MsrA act,MsrA inh confirm
CCOc1ccc(S(=O)(=O)NCCC(=O)NCc2ccco2)cc1,-1,-2,1,7,-3,.
CN1CC=C(c2ccccc2)N(c2ccc(Br)cc2)C1=O,.,-11,.,7,.,.
COc1ccc(/C=C2\CCOC2=O)cc1,0,8,-1,-3,-5,.
COc1cc(/C=N/Nc2nc3c(c(=O)n(C)c(=O)n3C)n2Cc2ccccc2)ccc1OC(=O)c1ccco1,5.4*,11,-3,17,-9,4
CCCN(CC(=O)Nc1ccccc1C)C(=O)c1ccc(N2CCCC(C)C2)c([N+](=O)[O-])c1 (centres undefined),2,-7,1,-5,-2,.
COc1ccc(-c2noc(C3CCCN(C(=O)NC4CCC(C)CC4)C3)n2)cc1 (centres undefined),.,2,.,0,.,.
CC(C)(C)N(Cc1cn(Cc2ccccc2)nn1)S(=O)(=O)c1ccc(F)cc1Br,.,-5,.,0,.,.
C(=N\N1CCOCC1)/c1cn(-c2ccccc2)nc1-c1ccccc1,7.0*,4,1,-3,-4,0
CC(C)Cn1c(N)c(C(=O)COC(=O)c2cc(S(=O)(=O)N3CCOCC3)ccc2Br)c(=O)n(C)c1=O,0,-22,0,5,-5,.
CCOc1cc(OCC)cc(C(=O)N2CCC[C@@H]2C(=O)N2CCC[C@@H]2C(=O)NCc2cccc(OC)c2)c1,0,4,0,0,.,.
CCCCCCCNC(=O)C1(CC2CC(c3ccc(Cl)cc3)=NO2)CCN(C(=O)C2CCCC2)CC1 (centres undefined),1,6,0,3,-6,.
CN(CCCOC(=O)c1cc2ccccc2o1)C1CN(Cc2cn(Cc3ccccc3C(F)(F)F)nn2)S(=O)(=O)C1 (centres undefined),.,-3,.,7,.,.
CCN(/N=C/c1cccs1)c1cc(=O)n(C)c(=O)[nH]1,7.2*,-3,-2,-2,-4,6.7*
Oc1cccc(Nc2c3ccccc3nc3ccccc23)c1,0,2,-9,9,-1,.
O=C(N/N=C/c1ccc[nH]1)c1c[nH]c2ccccc12,5.8*,5,-1,0,-12,4
O=C(N/N=C/c1ccc[nH]1)c1cccnc1,5.7*,3,-1,-1,-5,5.2*
CC(C)N1CCCCC(NC(=O)c2cccc(F)c2)C1=O (centres undefined),.,3,.,-1,.,.
CCN1CCN(Cc2ccc(NC(=O)c3cccc(-c4ccc5nc(NC(=O)C6CC6)sc5n4)c3)cc2C(F)(F)F)CC1,1,-14,-2,22,.,.
CCOc1ccc(NS(=O)(=O)c2cc(NC(=O)c3ccc(C)cc3)ccc2Cl)cc1,-1,-34,3,18,-3,.
COc1ccc(/C=C/C(=O)Nc2cc(=O)n(C)c(=O)n2C)cc1,5.0*,17,2,1,-14,4
O=C(O)CCCN1C(=O)/C(=C\c2ccc(-c3nc4ccccc4s3)o2)SC1=S,1,4,1,27,-1,.
Cc1ccccc1C(=O)c1cccn1CC(=O)NC(C)c1ccccc1 (centres undefined),0,-9,0,-2,-2,.
C[C@@H](CO)N(Cc1cn(Cc2ccccc2)nn1)S(=O)(=O)c1ccc(F)cc1Br,.,9,.,1,.,.
COCCCNc1oc(/C=C/c2ccccc2)nc1C#N,5.9*,-1,2,-4,-5,4
COc1ccc(CSC2=C(C#N)C(=O)NC3(CCCCC3)S2)cc1,5,-9,-1,18,-13,.
O=[N+]([O-])c1ccc(Cl)c(-c2ccc(/C=N/n3cnnc3)o2)c1,5.2*,1,0,2,-9,6.0*
COC(=O)[C@@H](C)NC(=O)c1ccc2oc(CCc3ccccc3)nc2c1,0,-5,0,-7,-3,.
